Test results reported in PubChem BioAssay (NCATS).
Several values for one entry are separate records, joined by “and”; a condition that tells them apart may be missing. Equal entries are not always repeated. Records with an inconclusive call do not appear. Activity calls are given as the source filed them. Unless noted, calls come from the whole dose curve; as a rule, active = well fitted curve in the direction sought with a large enough effect; inconclusive = small, poorly fitted or top-dose-only effect, or another doubt; inactive = no such curve, though single readings can be large; an effect the other way counts as inactive or inconclusive.

Columns and labels:
[1] = qHTS assay for small molecule disruptors of the mitochondrial membrane potential - 1 hr assay (AID 651754; calls by dose curve; note: % is set by controls: 0 for no effect and ±100 for the full control effect; nearly all actives have a fitted effect of over 35% in size)
How it was run: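 Read-out: dye fluorescence at 490 nm ex/535 nm em (monomers) and 540 nm ex/590 nm em (aggregates) in HepG2 cells. Compound exposure 1 hr at 37C, followed by 30 min dye loading.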

[2] = qHTS assay for small molecule disruptors of the mitochondrial membrane potential - 5 hr assay (AID 651755; calls by dose curve; note: % is set by controls: 0 for no effect and ±100 for the full control effect; nearly all actives have a fitted effect of over 40% in size)
How it was run: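 Read-out: ratiometric Mito-MPS fluorescence, green monomer (ex 490/em 535) vs red mitochondrial aggregate (ex 540/em 590). HepG2 cells treated 5 hr at 37C before 30 min dye loading.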

[3] = target: Tumor necrosis factor (Homo sapiens) (UniProt P01375); test: qHTS assay to identify small molecules that stimulate Tumor Necrosis Factor-alpha (TNF-alpha) secretion (AID 651757; active = well fitted curve in the direction sought with a large enough effect in the signal ratio; the % refers to the signal ratio; note: 0% is about no effect)
Sequence of Tumor necrosis factor (Homo sapiens) (P01375 whole entry, looked up): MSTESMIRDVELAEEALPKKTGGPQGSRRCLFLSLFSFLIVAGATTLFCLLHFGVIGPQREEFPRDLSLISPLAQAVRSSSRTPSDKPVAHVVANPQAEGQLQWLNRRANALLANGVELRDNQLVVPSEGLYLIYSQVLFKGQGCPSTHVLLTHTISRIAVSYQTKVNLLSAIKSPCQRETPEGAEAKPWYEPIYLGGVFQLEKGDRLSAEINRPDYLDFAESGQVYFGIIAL
How it was run: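 THP-1 cells, 3000/well; compound 17 hrs, 37 C; add cryptate/XL665 anti-TNF-alpha antibody pair; 3 hr RT; TR-FRET (HTRF) read of secreted TNF-alpha. Quantitative HTS format.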

[4] = qHTS assay for environmental chemicals that activate the Aryl hydrocarbon Receptor (AhR) signaling pathway (AID 651777); settings: 1A2-DRE human hepatoma cells, luciferase, 24 h; activation: stronger effect = higher value; note: % of control where 0% means no effect; nearly all actives have a fitted effect of over 15% in size
How it was run: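 Stable CYP1A2 promoter/DRE-luciferase human hepatoma line treated 24 hr; One-Glo luminescence, 30 min RT.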

[5] = target: Peroxisome proliferator-activated receptor alpha (Homo sapiens) (UniProt Q07869); test: qHTS assay for small molecule agonists of the peroxisome proliferator-activated receptor alpha (PPARalpha) signaling pathway (AID 651778); settings: PathHunter PPARalpha complementation, chemiluminescence, 6 h; stronger effect = higher value; note: % of control where 0% means no effect
Sequence of Peroxisome proliferator-activated receptor alpha (Homo sapiens) (Q07869 whole entry, looked up, the tested form may be a part): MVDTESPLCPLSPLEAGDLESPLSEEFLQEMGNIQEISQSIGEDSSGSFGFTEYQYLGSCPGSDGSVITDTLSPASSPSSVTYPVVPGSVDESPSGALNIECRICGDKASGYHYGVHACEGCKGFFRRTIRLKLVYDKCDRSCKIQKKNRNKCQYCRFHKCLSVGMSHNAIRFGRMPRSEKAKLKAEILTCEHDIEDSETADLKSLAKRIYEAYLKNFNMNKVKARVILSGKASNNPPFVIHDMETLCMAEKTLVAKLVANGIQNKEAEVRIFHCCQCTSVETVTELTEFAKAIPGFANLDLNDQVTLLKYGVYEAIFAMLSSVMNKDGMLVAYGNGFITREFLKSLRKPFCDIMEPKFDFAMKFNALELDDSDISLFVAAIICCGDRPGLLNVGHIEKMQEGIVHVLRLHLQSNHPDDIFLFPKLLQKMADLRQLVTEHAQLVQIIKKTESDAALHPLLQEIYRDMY
How it was run: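 Enzyme-fragment complementation assay in which ligand-bound PPARalpha translocates and forms an active enzyme that generates chemiluminescence. Cells were plated overnight, exposed to compound for 6 hr at 37 C, and then given detection reagent for 60 min at room temperature.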

[6] = target: Nuclear receptor ROR-gamma (Homo sapiens) (UniProt P51449); test: qHTS assay for small molecule antagonists of the retinoid-related orphan receptor gamma (ROR-gamma) signaling pathway (AID 651802);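 note: CHO cells with doxycycline-induced ROR-gamma expression; luciferase reporter luminescence driven by ROR response element; series mostly up to about 92 µM; % is set by controls: 0 for no effect and ±100 for the full control effect; nearly all actives have a fitted effect of over 60% in size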
Sequence of Nuclear receptor ROR-gamma (Homo sapiens) (P51449 whole entry, looked up): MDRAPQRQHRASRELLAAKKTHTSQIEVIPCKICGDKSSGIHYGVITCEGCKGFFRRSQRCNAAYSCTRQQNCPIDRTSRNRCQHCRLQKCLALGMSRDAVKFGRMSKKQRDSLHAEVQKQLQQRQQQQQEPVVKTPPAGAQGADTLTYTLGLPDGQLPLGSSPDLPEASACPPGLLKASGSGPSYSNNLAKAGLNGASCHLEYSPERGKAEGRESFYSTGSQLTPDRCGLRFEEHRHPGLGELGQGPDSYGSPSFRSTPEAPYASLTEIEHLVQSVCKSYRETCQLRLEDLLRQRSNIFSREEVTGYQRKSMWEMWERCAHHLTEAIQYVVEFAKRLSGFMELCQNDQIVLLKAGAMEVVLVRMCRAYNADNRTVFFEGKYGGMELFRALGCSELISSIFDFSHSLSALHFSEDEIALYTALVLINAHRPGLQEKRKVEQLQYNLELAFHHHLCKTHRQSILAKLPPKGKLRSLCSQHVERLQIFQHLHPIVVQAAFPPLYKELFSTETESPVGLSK
How it was run: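 Luciferase read-out: ONE-Glo luminescence after 30 min at room temperature, following 16hr doxycycline induction at 37C, 5% CO2 of CHO cells with TET-inducible ROR and RORE-LUC reporter; decreased luminescence = reduced reporter activity.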

[7] = qHTS assay for small molecule agonists of the antioxidant response element (ARE) signaling pathway measured by Nrf2-dependant transcriptional activity (AID 720636; active = well fitted curve in the direction sought with a large enough effect in the repeat runs; an effect the other way counts as inactive or inconclusive;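 note: HepG2 cells with an ARE-driven luciferase reporter; % of control where 0% means no effect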)
How it was run: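 Reporter gene assay, HepG2 ARE-luc: 16 hr compound, 37 C, 5% CO2; read-out luciferase luminescence.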

[8] = qHTS assay for small molecule agonists of the antioxidant response element (ARE) signaling pathway measured by Nrf2-dependant transcriptional activity - cell viability counter screen (AID 720653; active = well fitted curve in the direction sought with a large enough effect in the repeat runs; an effect the other way counts as inactive or inconclusive; note: % is set by controls: 0 for no effect and ±100 for the full control effect); settings: ARE-bla HepG2 viability, CellTiter-Glo ATP luminescence, 16 h; stronger effect = lower value
How it was run: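 ARE-bla HepG2 cells treated with compounds for 16 h at 37C; this counter screen measures viability as intracellular ATP by CellTiter-Glo luminescence after 30 min at room temperature.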

[9] = qHTS assay for cell viability of HEK293 cells (AID 743288); settings: ATP luminescence (CellTiter-Glo), 18 h, stronger effect = lower value; note: % is set by controls: 0 for no effect and ±100 for the full control effect; nearly all actives have a fitted effect of over 50% in size
How it was run: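 Readout is luciferase-coupled ATP content (CellTiter-Glo luminescence, 30 min room temperature) as a measure of metabolically competent cells. Parental HEK293 cells were plated 5 h or more before compound addition, then treated 18 h at 37 C.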

[10] = qHTS assay for cell viability of the p53RE-bla HCT-116 cell line (AID 743292); note: % is set by controls: 0 for no effect and ±100 for the full control effect; nearly all actives have a fitted effect of over 55% in size
How it was run: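 Readout: CellTiter-Glo luminescence after 30 min RT. Treatment: compounds in DMSO, 16 h, 37 C. Cells: CellSensor p53RE-bla HCT-116, 4,000/well, preincubated 5 h.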

[11] = target: Nuclear receptor subfamily 1 group I member 2 (Rattus norvegicus) (UniProt Q9R1A7); test: qHTS assay for small molecule activators of the rat pregnane X receptor (rPXR) signaling pathway (AID 651751; call rule not given here; note: 0% is about no effect); settings: rPXR reporter cells, luciferase (One-Glo), 24 h
Sequence of Nuclear receptor subfamily 1 group I member 2 (Rattus norvegicus) (Q9R1A7 whole entry, looked up): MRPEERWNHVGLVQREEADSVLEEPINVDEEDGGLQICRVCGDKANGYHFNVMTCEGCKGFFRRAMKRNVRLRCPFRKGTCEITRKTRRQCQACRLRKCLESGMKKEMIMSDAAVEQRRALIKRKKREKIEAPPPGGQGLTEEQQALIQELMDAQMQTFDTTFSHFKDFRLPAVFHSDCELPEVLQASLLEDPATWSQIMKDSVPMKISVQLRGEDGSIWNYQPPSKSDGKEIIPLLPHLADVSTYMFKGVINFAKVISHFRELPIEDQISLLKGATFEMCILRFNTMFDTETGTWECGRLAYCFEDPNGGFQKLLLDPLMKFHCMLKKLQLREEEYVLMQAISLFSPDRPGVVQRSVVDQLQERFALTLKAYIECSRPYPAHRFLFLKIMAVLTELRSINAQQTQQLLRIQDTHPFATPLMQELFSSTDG

[12] = qHTS assay for small molecule activators of the human pregnane X receptor (PXR) signaling pathway (AID 720659; call rule not given here; note: 0% is about no effect)
[13] = qHTS assay for small molecule antagonists of the retinoid-related orphan receptor gamma (ROR-gamma) signaling pathway - cell viability counter screen (AID 720652; active = well fitted curve in the direction sought with a large enough effect in the repeat runs; an effect the other way counts as inactive or inconclusive;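 note: CHO reporter cells with doxycycline-induced ROR-gamma expression; series mostly up to about 92 µM; compound exposure lasted 16 hr before ATP read; % is set by controls: 0 for no effect and ±100 for the full control effect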)
How it was run: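 CHO RORE-LUC/TET-ROR line, 1,000 cells/well, 37 C 5% CO2 5 hr; cpd or DMSO + doxycycline induction, 16 hr. CellTiter-Glo, 30 min RT, luminescence = ATP content.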

O=C(O)c1ccc(C(=O)O)cc1
inactive: Potency [1] | Potency [2] | Potency [3] | activation [4] -0.394% and -1.3% | max response [5] -2.31% and 0.244% | Potency [6] | outcome [7] | max response [8] -2.71% and -15.5% | max response [9] 8.37% and 1.4% | Potency [10] | max response [11] -1.05% and -0.301% | outcome [12]

O=C(O)c1cc(Cl)cc(Cl)c1
inactive: Potency [1] | Potency [2] | Potency [3] | activation [4] 0.13% | max response [5] -2.98% | outcome [7] | Potency [13] | max response [8] 0.662% | max response [9] 9.31% | Potency [10] | max response [11] -3.46% | outcome [12]

NS(=O)(=O)O
inactive: Potency [1] | Potency [2] | Potency [3] | activation [4] 0.965% | max response [5] -1.54% | Potency [6] | Potency [13] | max response [8] 3.57% | max response [9] 3.9% | Potency [10] | max response [11] -5.24% | outcome [12]

C=CCn1c(=O)n(CC=C)c(=O)n(CC=C)c1=O
inactive: Potency [1] | Potency [2] | Potency [3] | activation [4] 0.438% | max response [5] -0.851% | Potency [6] | outcome [7] | max response [8] -13.5% | max response [9] 8.26% | Potency [10] | max response [11] 4.89% | outcome [12]

FC(F)(F)c1ccccc1Cl
inactive: Potency [1] | Potency [2] | Potency [3] | activation [4] -0.14% | max response [5] -1.82% | outcome [7] | Potency [13] | max response [8] -5.26% | max response [9] 10.1% | Potency [10] | max response [11] -1.61% | outcome [12]

c1ccc2n[nH]nc2c1
inactive: Potency [1] | Potency [2] | Potency [3] | activation [4] 0.556% | max response [5] -6.33% | Potency [6] | outcome [7] | max response [8] 3.37% | max response [9] -14.1% | Potency [10] | max response [11] -4.36% | outcome [12]

FC(F)(F)c1cccc(Cl)c1
inactive: Potency [1] | Potency [2] | Potency [3] | activation [4] -0.497% | max response [5] -9.21% | Potency [6] | outcome [7] | max response [8] -9.33% | max response [9] -5.31% | Potency [10] | max response [11] -6.22% | outcome [12]

CCCC=O
inactive: Potency [1] | Potency [2] | Potency [3] | activation [4] -0.933% | max response [5] 2.48% | Potency [6] | outcome [7] | max response [8] -6.36% | max response [9] -2.32% | Potency [10] | max response [11] 1.21% | outcome [12]

CC(=O)OC(C)C
inactive: Potency [1] | Potency [2] | Potency [3] | activation [4] -2.35% | max response [5] -3.3% | Potency [6] | outcome [7] | max response [8] -4.19% | max response [9] 1.6% | Potency [10] | max response [11] -1.92% | outcome [12]

O=[N+]([O-])c1c(Cl)cc(Cl)cc1Cl
inactive: Potency [1] | Potency [2] | Potency [3] | activation [4] 0.0842% | max response [5] 0.895% | Potency [6] | outcome [7] | max response [8] -2.01% | max response [9] 8.66% | Potency [10] | max response [11] 9.05% | outcome [12]

O=C(O[C@@H](C(=O)O)[C@@H](OC(=O)c1ccccc1)C(=O)O)c1ccccc1
inactive: Potency [1] | Potency [2] | Potency [3] | activation [4] -0.0103% | max response [5] 3.38% | outcome [7] | Potency [13] | max response [8] -4.37% | max response [9] 9.93% | Potency [10] | max response [11] 4.96% | outcome [12]

C=C(C)C(N)=O
inactive: Potency [1] | Potency [2] | Potency [3] | activation [4] -1.72% | max response [5] -6.13% | Potency [6] | outcome [7] | max response [8] -10.7% | max response [9] -1.33% | Potency [10] | max response [11] 2.1% | outcome [12]

Cc1cccc(C(=O)O)c1[N+](=O)[O-]
inactive: Potency [1] | Potency [2] | Potency [3] | activation [4] 1.97% | max response [5] -1.91% | Potency [6] | outcome [7] | max response [8] 5.5% | max response [9] -1.21% | Potency [10] | max response [11] -0.47% | outcome [12]

Cc1ccc2oc(=O)ccc2c1
inactive: Potency [1] | Potency [2] | Potency [3] | activation [4] 8.69% and -0.308% | max response [5] 7.89% and -0.114% | Potency [13] | max response [8] -9.69% and -6.43% | max response [9] 2.42% and -2.56% | Potency [10] | max response [11] 9.5% and 1.03% | outcome [12]

CCCCC(CC)COC(=O)CCCCC(=O)OCC(CC)CCCC (stereo unspecified)
inactive: Potency [1] | Potency [2] | Potency [3] | activation [4] -0.729% and -3.02% | max response [5] -4.18% and -1.05% | outcome [7] | Potency [13] | max response [8] 11.7% and -4.79% | max response [9] -4.22% and -9.58% | Potency [10] | max response [11] 3.13% and -1.3% | outcome [12]

O=[N+]([O-])c1ccc(NCCO)c(OCCO)c1
inactive: Potency [1] | Potency [2] | Potency [3] | activation [4] 0.85% | max response [5] -4.01% | outcome [7] | Potency [13] | max response [8] 6.98% | max response [9] -2.57% | Potency [10] | max response [11] -2.89% | outcome [12]
